D1 antagonist – Antagonist of Human D 1 Dopamine Receptor: qHTS. activity change, negative = inhibition, % at 10 µM. D(1A) dopamine receptor (Homo sapiens), P21728. hit rate 3.2% among 360,000. HEK293 TREx D1 cells, calcium flux, dopamine EC80; hits give low values; in the data active means activity change below about -30%
Target sequence (P21728 whole entry, looked up): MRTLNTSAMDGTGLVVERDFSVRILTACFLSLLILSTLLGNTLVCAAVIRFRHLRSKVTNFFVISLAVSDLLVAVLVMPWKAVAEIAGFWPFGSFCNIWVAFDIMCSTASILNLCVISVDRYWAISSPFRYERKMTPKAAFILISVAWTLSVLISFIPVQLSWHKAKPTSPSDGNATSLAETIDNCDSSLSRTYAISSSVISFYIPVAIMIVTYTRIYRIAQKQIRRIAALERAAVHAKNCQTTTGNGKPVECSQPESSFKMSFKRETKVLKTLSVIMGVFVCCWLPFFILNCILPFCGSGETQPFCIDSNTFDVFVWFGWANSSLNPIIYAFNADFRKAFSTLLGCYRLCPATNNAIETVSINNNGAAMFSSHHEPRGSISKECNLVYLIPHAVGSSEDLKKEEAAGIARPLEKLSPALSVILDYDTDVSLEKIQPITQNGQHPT
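Inducible Hek293 Trex D1 cells (tetracycline, overnight, 30 C). Calcium dye 30–90 min RT. Antagonist mode: EC80 dopamine added after 180 s compound read.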
D1 PAM – Potentiators of Human D1 Dopamine Receptor: qHTS; hit rate 0.036% among 360,000; potentiation, % at 10 µM; D(1A) dopamine receptor (Homo sapiens), P21728; HEK293 TREx D1 cells, calcium flux, dopamine EC20 potentiation; in the data active means potentiation above about 30%
D1 ag – Allosteric Agonists of the Human D1 Dopamine Receptor: qHTS. D(1A) dopamine receptor (Homo sapiens), P21728. hit rate 1% among 360,000. HEK293 T-REx D1 cells, calcium flux, agonist mode. activation, % at 2 µM. AID 504660, 2011; in the data active means activation above about 30%
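Inducible HEK293 T-REx D1 cells, force-coupled to calcium signalling, were plated at 4000 cells/well with tetracycline and held overnight at 30 C. After no-wash calcium dye loading, compound-evoked calcium rise over 180 s flagged agonists.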
DRD3 agonist – qHTS of D3 Dopamine Receptor Agonist: qHTS; D(3) dopamine receptor (Homo sapiens), P35462; D3R DiscoveRx beta-arrestin cells, luminescence, 90 min; max activation, %; hit rate 0.58% among 410,000; in the data active means max activation above about 30%
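Agonist mode: compounds and dopamine controls were applied to plated cells for 90 min at 37 degrees C after an overnight attachment at 1500 cells/well. Luminescent read-out followed 30 - 60 minutes at room temperature with DiscoveRx detection reagent.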
DRD3 antagonist – qHTS of D3 Dopamine Receptor Antagonist: qHTS; D(3) dopamine receptor (Homo sapiens), P35462; D3R cells, DiscoveRx beta-arrestin luminescence, antagonist mode; hits give low values; max response, negative = inhibition, %; hit rate 2.5% among 360,000; in the data active means max response below about -50%; inconclusive means no clear call, values can overlap the other calls
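Cells plated overnight at 1500 cells/well, then exposed to library compounds with dopamine controls for 90 minutes at 37 degrees C. DiscoveRx reagent added for 30–60 minutes at room temperature; luminescence read, quantitative HTS format.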
Of the large screens only hits and unclear results are named; the others gave an inactive call. This is a sample that favours compounds with a hit; in the whole collection about 6% have one here.

OCC1(Cc2ccccc2)CCN(Cc2cnc(-c3ccc(Cl)cc3)nc2)CC1	none
CC(=O)c1c(C)[nH]c(C(=O)CN2CCN(S(=O)(=O)c3ccccc3[N+](=O)[O-])CC2)c1C	D1 antagonist -31
COc1ccc(C(CNC(=O)c2ccc(Cl)c(NC(=O)c3cccs3)c2)N2CCCC2)cc1 (centres undefined)	DRD3 antagonist -68.4
C[C@H](NC(=O)c1nc[nH]c1C(=O)NC(c1ccccc1)c1ccccc1)C(=O)OC(C)(C)C	DRD3 antagonist -56
CCN(CC)S(=O)(=O)c1ccc(O)c(C(=O)OCC(=O)NC2CCCC2)c1	D1 antagonist -66
CC(C)(C)c1ccc(C(=O)N2CCN(S(=O)(=O)c3ccc(Br)s3)CC2)cc1	D1 antagonist -32
Cc1ccc(C)c(Nc2nnc(-c3ccc(C)c(S(=O)(=O)N4CCN(C)CC4)c3)c3ccccc23)c1	D1 antagonist -31 (no result: DRD3 antagonist)
CCOC(=O)c1c(C)[nH]c(CCC(=O)NCc2ccc(CC)cc2)c1C	none (no result: DRD3 antagonist)
CC(C)(C)C1CCc2onc(C(=O)Nc3sc4c(c3C(N)=O)CCCC4)c2C1 (centres undefined)	none (no result: DRD3 antagonist)
C=CCc1cc(Cl)ccc1OCCN1CC(C)OC(C)C1 (centres undefined)	DRD3 antagonist inconclusive
O=c1c2cc(-c3ccccc3)sc2ncn1/N=C/c1ccco1	D1 antagonist -33.0
CCN(CC)S(=O)(=O)c1nnc(NC(=O)COc2cccc(C)c2)s1	none (no result: DRD3 antagonist)
O=S(=O)(NCc1cccc(Br)c1)c1ccc(-c2cc(C(F)(F)F)on2)s1	none (no result: DRD3 antagonist)
COC(=O)c1cc2sc(C)cc2n1Cc1nc(-c2ccc(C)cc2)oc1C	none (no result: DRD3 antagonist)
COCCCNC(=O)CC(c1cc(OC)c(OC)c(OC)c1)N1Cc2ccccc2C1=O (centres undefined)	none (no result: DRD3 antagonist)
Cc1ccc(NC(=O)NC2CCN(S(=O)(=O)c3ccc(F)cc3)CC2)cc1	D1 antagonist -53
Cc1cc(-c2ccccc2)c2c3c(c(-c4ccccc4)n2n1)c(=O)n(C)c(=O)n3C	D1 antagonist -68.3
CCc1ccc(NC(=O)CSc2nc(C)c(C(=O)Nc3ccccc3)c(-c3ccc(OC)c(OC)c3)c2C#N)cc1	none (no result: DRD3 antagonist)
Cc1ccc(Nc2nc(N3CCOCC3)c3ccccc3n2)cc1	D1 antagonist -60
CCCc1nc(SC)ncc1C(=O)N1CCN(c2ccc(Cl)cc2)CC1	none (no result: DRD3 antagonist)
O=[N+]([O-])c1cc(-c2nc(-c3ccccc3)no2)ccc1NCCc1ccccc1	none (no result: DRD3 antagonist)
CCN(CC)c1ccc(NC(=O)C2CCN(S(=O)(=O)c3cnc[nH]3)CC2)c(C)c1	none (no result: DRD3 antagonist)
CCOC(=O)N1CCc2c(sc3c2c(=O)n(Cc2ccccc2)c(=O)n3CC(=O)Nc2ccc(C)cc2C)C1	none (no result: DRD3 antagonist)
COC(=O)c1ccc(CSc2nnc(Nc3ccc(OC)cc3)s2)o1	D1 antagonist -30
O=C1CSC(=NC2CCCCC2)N1	none
O=C(CN1C(=O)C(=O)N(CCC2=CCCCC2)C1=O)c1c[nH]c2ccccc12	DRD3 antagonist -52.4 (no result: D1 antagonist, D1 PAM, D1 ag)
Cc1ccc(NC(=O)c2oc3c(c2C)-c2[nH]ncc2CC3)c(Cl)c1	D1 antagonist -43 (no result: DRD3 antagonist)
Cc1ccc(CSc2nnc(SCC(=O)N/N=C/c3c(C)nn(-c4ccccc4)c3C)s2)cc1	D1 antagonist -38
CCOc1ccc(C(=O)N/N=C(\c2ccccc2)c2ccccn2)cc1	D1 antagonist -33
O=C(C1=C[C@H](c2ccc(C(F)(F)F)cc2)C[C@H](OCc2ccc(CO)cc2)O1)N1CCCCCCC1	DRD3 antagonist -72.3
Cc1ccccc1Cn1nnc(C(=O)Nc2ccc3c(c2)OCCO3)c1N	none
CCOC(=O)c1ccc(NC(=O)Cn2nc(SC)c(S(=O)(=O)c3ccc(Cl)cc3)c2N)cc1	none (no result: DRD3 antagonist)
Cc1cc(C)cc(NC(=O)c2nnn(Cc3cc(C)ccc3C)c2N)c1	D1 antagonist -43.9, DRD3 antagonist inconclusive
CSCCC(NC(=O)c1ccccc1)C(=O)NC1CCCC1 (centres undefined)	none
COc1cc(C(=O)NC(=S)NNC(=O)c2ccc3c(c2)OCO3)cc(OC)c1OC	DRD3 agonist 30.2
CC(C)c1cccc(C(C)C)c1OCCCCN1CCCC1	DRD3 antagonist -58
COc1cccc(C(=O)c2cn(CC(=O)NCc3ccccc3Cl)c3nc(C)ccc3c2=O)c1	none (no result: DRD3 antagonist)
CN1CCN(c2ccccc2/C=N/NC(=O)c2cccnc2)CC1	DRD3 antagonist -50
COc1ccc(OCC(=O)NCC(c2ccc(OC)cc2)N2CCCCC2)cc1 (centres undefined)	DRD3 antagonist -61.7
Oc1cccc(C=Nc2cccc3ccccc23)c1O	DRD3 antagonist -75
Cc1cccc(CN2C(=O)CC(c3ccc(Cl)cc3)c3c(C)nn(-c4nc(C)cc(C)n4)c32)c1 (centres undefined)	none (no result: DRD3 antagonist)
O=S(=O)(c1cccc(C(F)(F)F)c1)N1CCN(c2nc(-c3cccs3)nc3cc(Cl)ccc23)CC1	none (no result: DRD3 agonist, DRD3 antagonist)
N/C(Cc1cccc2ccccc12)=N\OC(=O)c1cccs1	DRD3 antagonist -76
Nn1c(Cc2cccc3ccccc23)nnc1SCCOc1ccc(F)cc1	D1 antagonist -98
Cc1ccc(NC(=O)CN2CCC(NC(=O)Cc3ccccc3)CC2)cc1C	none (no result: D1 antagonist, D1 PAM, D1 ag)
Cc1cc(C)c2nc3sc(C(=O)N4CCOCC4)c(N)c3cc2c1	D1 ag 38, DRD3 antagonist inconclusive
Cc1c(C(=O)Nc2cccc(-c3nc4ccccc4s3)c2)oc2ccccc12	none (no result: DRD3 antagonist)
CS(=O)(=O)c1ccc(C(=O)NC2CCOC2=O)cc1 (centres undefined)	DRD3 agonist 32
COC(=O)NCC(C)OC(=O)Nc1ccc(Cl)cc1 (centres undefined)	none
CSc1ccccc1-n1nnnc1SCc1ccccc1	D1 ag 46
CC(C)(C)c1ccc(C(=O)CC(Sc2ccc(Cl)cc2)C(=O)O)cc1 (centres undefined)	DRD3 antagonist -64
CCOC(=O)N1CCN(S(=O)(=O)c2ccc(Br)s2)CC1	none
CC(C)=CCCC(C)CN(C)CCc1ccccn1 (centres undefined)	DRD3 antagonist -64
Cc1ccc(SCC(=O)Nc2ccc(N3CCN(C)CC3)c(F)c2)cc1	D1 antagonist -59, DRD3 antagonist -53
C=CC(=O)N1C/C(=C/c2ccccc2)C(=O)/C(=C\c2ccccc2)C1	DRD3 antagonist -62.3 (no result: D1 antagonist, D1 PAM, D1 ag)
OC(c1cc(-c2ccc(C(F)(F)F)cc2)nc(C(F)(F)F)c1)C1CCCCN1 (centres undefined)	D1 ag 158

Screening results: PubChem, National Center for Advancing Translational Sciences (NCATS)
